Test results from the supplement of paper PMC10849652.
Targets with a hit are over-represented here; the source holds about 8,800 in all. About 0.5% of all pairs of compound and target were hits. Unmarked numbers belong to inactive results.

How the values were obtained:
Assay in all cases: log2 fold change, soluble protein after heating vs DMSO (PISA); higher = thermal stabilisation; K562 lysate, 10 uM; active = over 0.2 and 3.5 SD of the protein, either way, in both replicates (recomputed)
nilotinib = compound: Cc1cn(-c2cc(NC(=O)c3ccc(C)c(Nc4nccc(-c5cccnc5)n4)c3)cc(C(F)(F)F)c2)cn1 [nilotinib]
Procedure, shortened: (§1)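 Dounce homogenisation of K562 pellets in PBS pH 7.4 with 1 mM MgCl2 produced a crude extract, used at 1 mg/mL protein. Exposure to 10 μM compound lasted 30 min, and aliquots were then heated for 3 min across 48°C-58°C, pooled and brought to 0.5% NP-40 at 4°C. The supernatant after 21,000xg for 90 min was quantified by TMTpro 16plex LC-MS/MS with channel sums equalised. Duplicate values are given as log-two fold change in thermal stability relative to solvent controls.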

[1] = compound: Cc1nc(Nc2n[nH]c3c2CN(C(=O)N[C@H](CN(C)C)c2ccccc2)C3(C)C)c2sccc2n1
Procedure, shortened: as §1

dasatinib = compound: Cc1nc(Nc2ncc(C(=O)Nc3c(C)cccc3Cl)s2)cc(N2CCN(CCO)CC2)n1 [dasatinib]
Procedure, shortened: as §1

[2] = compound: Cc1ncc(-c2ccnc(Nc3ccc(S(C)(=O)=O)cc3)n2)n1C(C)C
Procedure, shortened: as §1

[3] = compound: Cn1cc(-c2ccc3c(c2)CCN3C(=O)Cc2cccc(C(F)(F)F)c2)c2c(N)ncnc21
Procedure, shortened: as §1

quisinostat = compound: Cn1cc(CNCC2CCN(c3ncc(C(=O)NO)cn3)CC2)c2ccccc21 [quisinostat]
Procedure, shortened: as §1

tipifarnib = compound: Cn1cncc1[C@@](N)(c1ccc(Cl)cc1)c1ccc2c(c1)c(-c1cccc(Cl)c1)cc(=O)n2C [tipifarnib]
Procedure, shortened: as §1

[4] = compound: NC(=O)Nc1cc(-c2cccc(F)c2)sc1C(=O)N[C@H]1CCCNC1
Procedure, shortened: as §1

[5] = compound: NC(=O)c1cnc(N[C@@H]2CCCC[C@@H]2N)nc1Nc1cccc(-n2nccn2)c1
Procedure, shortened: as §1

[6] = compound: NC1(c2ccc(-c3nc4ccn5c(=O)[nH]nc5c4cc3-c3ccccc3)cc2)CCC1
Procedure, shortened: as §1

Chain of UniProt P11279 (P11279 whole entry, looked up): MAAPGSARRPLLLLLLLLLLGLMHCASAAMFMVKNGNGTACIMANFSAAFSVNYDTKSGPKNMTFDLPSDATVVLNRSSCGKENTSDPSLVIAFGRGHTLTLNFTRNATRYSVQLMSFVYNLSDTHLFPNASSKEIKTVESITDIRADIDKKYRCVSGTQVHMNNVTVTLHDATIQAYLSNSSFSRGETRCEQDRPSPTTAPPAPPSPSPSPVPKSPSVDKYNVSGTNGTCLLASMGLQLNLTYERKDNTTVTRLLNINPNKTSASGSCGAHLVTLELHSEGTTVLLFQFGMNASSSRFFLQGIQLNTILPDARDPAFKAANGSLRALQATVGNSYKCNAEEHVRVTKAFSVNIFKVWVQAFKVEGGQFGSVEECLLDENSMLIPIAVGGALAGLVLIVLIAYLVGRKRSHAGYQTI
Chain of UniProt Q9NZL9 (Q9NZL9 whole entry, looked up): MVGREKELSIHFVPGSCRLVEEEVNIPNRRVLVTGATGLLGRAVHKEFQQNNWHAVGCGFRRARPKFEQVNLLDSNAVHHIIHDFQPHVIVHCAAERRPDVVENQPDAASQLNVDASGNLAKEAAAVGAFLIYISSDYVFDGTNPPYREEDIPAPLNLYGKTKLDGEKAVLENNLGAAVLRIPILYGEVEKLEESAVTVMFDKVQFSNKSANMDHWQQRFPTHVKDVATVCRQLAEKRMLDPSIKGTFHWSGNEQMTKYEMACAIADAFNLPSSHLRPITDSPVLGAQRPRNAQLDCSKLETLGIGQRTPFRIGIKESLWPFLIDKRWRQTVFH
Chain of UniProt Q15334 (Q15334 whole entry, looked up): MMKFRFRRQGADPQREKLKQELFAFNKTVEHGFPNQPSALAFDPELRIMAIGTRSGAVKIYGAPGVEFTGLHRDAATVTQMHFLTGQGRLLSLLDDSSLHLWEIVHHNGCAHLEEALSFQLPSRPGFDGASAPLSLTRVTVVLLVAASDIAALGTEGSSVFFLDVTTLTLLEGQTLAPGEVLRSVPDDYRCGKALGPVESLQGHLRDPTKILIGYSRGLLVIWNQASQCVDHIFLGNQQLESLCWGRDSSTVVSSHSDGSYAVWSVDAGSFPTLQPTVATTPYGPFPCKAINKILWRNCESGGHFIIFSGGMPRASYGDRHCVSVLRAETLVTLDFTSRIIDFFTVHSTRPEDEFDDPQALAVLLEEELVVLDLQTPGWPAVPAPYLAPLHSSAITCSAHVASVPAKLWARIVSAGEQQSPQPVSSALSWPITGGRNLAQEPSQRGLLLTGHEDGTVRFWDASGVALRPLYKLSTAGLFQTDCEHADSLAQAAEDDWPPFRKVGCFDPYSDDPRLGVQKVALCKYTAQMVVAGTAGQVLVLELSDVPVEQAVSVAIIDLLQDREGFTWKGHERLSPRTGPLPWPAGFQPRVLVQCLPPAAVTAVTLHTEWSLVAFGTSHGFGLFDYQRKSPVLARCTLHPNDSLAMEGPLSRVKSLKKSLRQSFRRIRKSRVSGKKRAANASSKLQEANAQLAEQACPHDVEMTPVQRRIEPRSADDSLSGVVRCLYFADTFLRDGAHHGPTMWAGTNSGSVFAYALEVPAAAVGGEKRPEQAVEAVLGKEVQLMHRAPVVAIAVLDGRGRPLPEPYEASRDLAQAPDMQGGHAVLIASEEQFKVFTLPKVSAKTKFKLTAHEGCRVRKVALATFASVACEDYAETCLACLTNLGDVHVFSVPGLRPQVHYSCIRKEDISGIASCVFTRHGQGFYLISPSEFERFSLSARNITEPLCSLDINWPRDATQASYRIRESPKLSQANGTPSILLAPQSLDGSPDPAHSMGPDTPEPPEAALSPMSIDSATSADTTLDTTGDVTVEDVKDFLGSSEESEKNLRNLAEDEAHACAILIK
Chain of UniProt Q9UBB5 (Q9UBB5 whole entry, looked up): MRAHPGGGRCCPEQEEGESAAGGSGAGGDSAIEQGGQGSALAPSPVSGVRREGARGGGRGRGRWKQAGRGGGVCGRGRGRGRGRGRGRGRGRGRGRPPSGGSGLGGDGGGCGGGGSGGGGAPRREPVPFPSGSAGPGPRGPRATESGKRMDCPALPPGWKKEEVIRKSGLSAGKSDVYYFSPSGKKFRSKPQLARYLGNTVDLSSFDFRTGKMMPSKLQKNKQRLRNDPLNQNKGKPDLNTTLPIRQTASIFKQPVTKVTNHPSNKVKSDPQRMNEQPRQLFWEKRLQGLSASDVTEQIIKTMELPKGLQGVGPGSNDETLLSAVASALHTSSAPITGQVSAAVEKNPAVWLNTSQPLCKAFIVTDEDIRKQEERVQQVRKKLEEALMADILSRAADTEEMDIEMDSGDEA
Chain of UniProt Q16644 (Q16644 whole entry, looked up): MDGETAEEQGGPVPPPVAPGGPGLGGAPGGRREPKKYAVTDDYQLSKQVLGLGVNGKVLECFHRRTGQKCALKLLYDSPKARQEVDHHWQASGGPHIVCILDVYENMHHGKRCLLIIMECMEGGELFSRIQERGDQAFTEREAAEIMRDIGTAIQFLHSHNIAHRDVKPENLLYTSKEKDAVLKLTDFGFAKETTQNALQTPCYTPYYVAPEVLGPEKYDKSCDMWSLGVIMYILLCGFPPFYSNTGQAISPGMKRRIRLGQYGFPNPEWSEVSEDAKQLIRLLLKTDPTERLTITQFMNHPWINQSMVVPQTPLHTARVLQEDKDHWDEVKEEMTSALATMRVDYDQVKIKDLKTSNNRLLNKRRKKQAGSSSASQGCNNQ
Chain of UniProt Q15031 (Q15031 whole entry, looked up): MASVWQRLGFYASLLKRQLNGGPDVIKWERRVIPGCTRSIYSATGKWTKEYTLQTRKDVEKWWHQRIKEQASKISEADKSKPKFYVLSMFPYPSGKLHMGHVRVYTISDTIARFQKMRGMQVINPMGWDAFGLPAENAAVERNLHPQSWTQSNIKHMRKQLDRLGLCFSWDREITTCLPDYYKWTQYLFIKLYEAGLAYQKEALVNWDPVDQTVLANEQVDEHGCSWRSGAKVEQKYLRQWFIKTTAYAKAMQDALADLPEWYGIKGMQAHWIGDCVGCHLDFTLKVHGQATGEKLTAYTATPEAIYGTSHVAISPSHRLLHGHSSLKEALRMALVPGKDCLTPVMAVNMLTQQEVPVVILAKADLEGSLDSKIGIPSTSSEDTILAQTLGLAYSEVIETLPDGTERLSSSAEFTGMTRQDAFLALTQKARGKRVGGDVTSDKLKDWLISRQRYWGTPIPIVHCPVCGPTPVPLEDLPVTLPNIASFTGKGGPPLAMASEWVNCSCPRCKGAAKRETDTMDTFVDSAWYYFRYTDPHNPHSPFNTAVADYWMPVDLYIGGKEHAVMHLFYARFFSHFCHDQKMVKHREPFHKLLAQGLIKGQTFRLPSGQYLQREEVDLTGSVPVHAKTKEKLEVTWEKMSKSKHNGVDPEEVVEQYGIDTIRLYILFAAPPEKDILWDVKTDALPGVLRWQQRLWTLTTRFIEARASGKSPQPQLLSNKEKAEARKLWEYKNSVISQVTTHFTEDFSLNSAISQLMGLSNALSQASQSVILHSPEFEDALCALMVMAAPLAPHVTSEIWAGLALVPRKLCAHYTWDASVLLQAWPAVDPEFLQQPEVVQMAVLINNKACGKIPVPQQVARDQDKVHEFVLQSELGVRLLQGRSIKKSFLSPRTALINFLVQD
Chain of UniProt Q14807 (Q14807 whole entry, looked up): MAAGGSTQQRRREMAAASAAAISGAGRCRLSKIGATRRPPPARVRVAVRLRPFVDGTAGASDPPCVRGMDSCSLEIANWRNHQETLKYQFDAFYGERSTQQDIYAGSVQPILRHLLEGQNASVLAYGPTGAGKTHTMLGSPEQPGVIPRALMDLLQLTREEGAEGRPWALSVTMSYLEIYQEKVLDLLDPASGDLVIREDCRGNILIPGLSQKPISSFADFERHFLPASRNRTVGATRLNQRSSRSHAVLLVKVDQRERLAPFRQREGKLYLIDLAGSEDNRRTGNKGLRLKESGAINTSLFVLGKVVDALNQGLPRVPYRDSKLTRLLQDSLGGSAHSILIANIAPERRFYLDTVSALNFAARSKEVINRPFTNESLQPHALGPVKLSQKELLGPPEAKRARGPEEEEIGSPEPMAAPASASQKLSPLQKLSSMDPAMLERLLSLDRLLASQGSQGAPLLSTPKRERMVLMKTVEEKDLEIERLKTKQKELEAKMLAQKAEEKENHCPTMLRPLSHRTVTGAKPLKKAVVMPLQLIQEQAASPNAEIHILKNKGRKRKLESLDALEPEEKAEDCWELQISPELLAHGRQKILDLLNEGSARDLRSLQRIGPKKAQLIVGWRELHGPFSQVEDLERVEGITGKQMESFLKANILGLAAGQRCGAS
Chain of UniProt P49137 (P49137 whole entry, looked up): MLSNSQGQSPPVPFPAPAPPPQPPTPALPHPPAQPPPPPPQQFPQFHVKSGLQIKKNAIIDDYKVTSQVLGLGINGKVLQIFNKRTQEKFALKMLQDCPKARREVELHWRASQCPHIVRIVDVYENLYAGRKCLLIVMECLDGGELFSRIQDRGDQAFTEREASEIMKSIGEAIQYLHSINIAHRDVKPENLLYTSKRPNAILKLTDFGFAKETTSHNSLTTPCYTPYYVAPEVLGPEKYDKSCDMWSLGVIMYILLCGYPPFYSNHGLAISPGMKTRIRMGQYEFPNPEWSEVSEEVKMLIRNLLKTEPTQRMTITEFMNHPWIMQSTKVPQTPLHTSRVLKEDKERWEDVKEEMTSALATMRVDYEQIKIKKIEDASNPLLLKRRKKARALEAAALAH
Chain of UniProt Q9Y448 (Q9Y448 whole entry, looked up): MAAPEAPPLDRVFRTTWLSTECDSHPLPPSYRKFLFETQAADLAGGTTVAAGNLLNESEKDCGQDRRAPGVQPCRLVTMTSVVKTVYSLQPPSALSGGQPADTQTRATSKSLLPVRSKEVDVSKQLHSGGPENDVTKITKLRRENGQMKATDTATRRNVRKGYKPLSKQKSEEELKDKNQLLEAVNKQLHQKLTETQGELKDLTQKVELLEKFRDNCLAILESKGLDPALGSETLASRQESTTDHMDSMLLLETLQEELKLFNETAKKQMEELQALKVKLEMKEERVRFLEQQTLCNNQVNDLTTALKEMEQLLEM
Chain of UniProt Q13015 (Q13015 whole entry, looked up): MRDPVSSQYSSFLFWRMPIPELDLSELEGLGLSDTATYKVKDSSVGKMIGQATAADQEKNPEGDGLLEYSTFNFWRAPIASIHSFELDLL

Target	log2 fold change (nilotinib)	log2 fold change [1]	log2 fold change (dasatinib)	log2 fold change [2]	log2 fold change [3]	log2 fold change (quisinostat)	log2 fold change (tipifarnib)	log2 fold change [4]	log2 fold change [5]	log2 fold change [6]
KNSTRN (UniProt Q9Y448)	0.012	0.03	-0.048	-0.071	-0.005	0.165	0.033	-0.02	-0.002	-0.01
MLXIP (UniProt Q9HAP2)	0.09	0.003	-0.068	0.003	0.02	-0.04	0	0.082	-0.01	-0.028
MAPKAPK2 (UniProt P49137)	0.032	0.068	-0.043	-0.008	0	0.01	0.032	0.148	0.022	0.008
LZTR1 (UniProt Q8N653)	0.016	0.014	-0.063	-0.068	0.008	-0.029	-0.036	0.099	-0.033	-0.019
MBD2 (UniProt Q9UBB5)	0.012	0.007	-0.039	0	0.069	-0.014	-0.011	-0.009	-0.003	0.024
MED10 (UniProt Q9BTT4)	0.042	-0.012	0.031	-0.021	0.043	0.04	-0.066	-0.082	0.025	-0.045
LLGL1 (UniProt Q15334)	0	0.149	-0.011	0.052	0.016	-0.046	-0.077	0.159	0.053	0.075
MPDZ (UniProt O75970)	-0.097	0.245	-0.082	-0.059	-0.049	-0.084	0.328	-0.057	-0.041	0.112
MRPL35 (UniProt Q9NZE8)	0.05	-0.027	0.062	0.049	-0.028	0.004	-0.037	-0.034	-0.007	0.056
MAPKAPK3 (UniProt Q16644)	-0.024	0.077	0.023	-0.058	0.016	0.01	0.017	0.021	0.013	0.009
KIF4A (UniProt O95239)	-0.02	0.029	-0.011	0.014	0.037	-0.104	0.017	0.042	-0.014	0.014
KIF22 (UniProt Q14807)	0.041	-0.021	-0.023	-0.029	-0.055	-0.451 (active)	-0.015	0.081	-0.023	-0.171
KRAS (UniProt P01116)	0.034	-0.014	0.049	0.018	-0.015	0.042	0.129	-0.001	0.005	-0.032
MLLT11 (UniProt Q13015)	0.068	0.03	-0.015	-0.051	-0.06	-0.029	-0.204	0.107	0.011	0.055
MAT2B (UniProt Q9NZL9)	0.002	-0.014	-0.023	-0.024	-0.007	0.021	0.02	-0.005	0.04	0.009
KMT2A isoform 3 (UniProt Q03164)	0.098	-0.428 (active)	0.017	0.154	0.056	-0.156	-0.178	0.032	0.133	-0.037
MAP4 isoform 5 (UniProt P27816)	-0.168	-0.029	-0.371	0.291	0.029	-0.036	-0.101	0.03	-0.02	-0.213
KLHL12 isoform 2 (UniProt Q53G59)	-0.037	-0.044	-0.056	0.064	-0.07	0.04	0.015	0.097	0.043	0.035
LAMP1 (UniProt P11279)	0.021	-0.033	-0.058	0.002	-0.036	-0.113	-0.012	0.016	-0.003	-0.017
MPP1 (UniProt Q00013)	-0.017	-0.014	-0.011	0.011	0.007	0.017	0	0.024	0.017	0
KIF4B (UniProt Q2VIQ3)	-0.016	0.034	-0.013	0.049	0.096	-0.08	-0.009	0.037	0.045	-0.078
MCMBP (UniProt Q9BTE3)	-0.01	-0.008	-0.031	-0.028	0.008	-0.039	0.024	0.039	0.014	-0.033
LYN (UniProt P07948)	0.158	0.218	0.457	-0.026	0.095	-0.125	-0.154	0.842 (active)	0.084	-0.037
LARS2 (UniProt Q15031)	-0.002	0.048	-0.075	-0.008	0.065	0.028	-0.085	0.089	0.044	-0.036
LIMK2 isoform 3 (UniProt P53671)	0.074	0.06	-0.126	0.07	-0.099	-0.003	-0.05	-0.066	-0.064	0.008
MED8 isoform 2 (UniProt Q96G25)	0.084	-0.033	-0.017	-0.007	0.044	-0.043	0.081	-0.005	0.016	0.024
MORF4L1 isoform 2 (UniProt Q9UBU8)	0.037	0.069	-0.013	-0.009	0	0	-0.009	-0.007	-0.008	-0.018
